Results on twelve compounds are retold here after PubChem BioAssay (Tox21).

Structures are written as SMILES. Unmarked numbers belong to inactive results. Records with an inconclusive call do not appear. Active and inactive are the calls of the source. Unless noted, the call rests on the fitted dose curve; in most records, active means well fitted curve in the direction sought with a large enough effect in the repeat runs; inconclusive means weak or mixed curves; inactive means no such curve, though single readings can be large; an effect the other way counts as inactive or inconclusive.

The nature of test [1]: qHTS assay to identify small molecule agonists of the estrogen receptor alpha (ER-alpha) signaling pathway in the presence of an antagonist - cell viability counter screen (AID 1259386). Further: series mostly up to about 92 µM; on the % scale 0 is the no-effect control and ±100 the full control effect; nearly all actives have a fitted effect of over 30% in size. The essentials: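 Compounds tested at 15 concentrations for 22 h at 37C alongside 10.0nM (final) ICI-182,780 antagonist, in VM7Luc4E2 cells grown in phenol red-free, charcoal-stripped medium. Viability read by CellTiter-Fluor fluorescence after 1 h reagent incubation.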
(qHTS replaces the single test concentration by a dilution series.)

Test [2] in a line: qHTS assay to identify small molecule antagonists of the TGF-beta/Smad signaling pathway - cell viability counter screen (AID 1346824). Further: on the % scale 0 is the no-effect control and ±100 the full control effect; nearly all actives have a fitted effect of over 50% in size. Put shortly:
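Cytotoxicity counter-screen run in the same wells as the beta-lactamase Smad reporter read: CellTiter-Glo luminescence after 30 min at room temperature. HEK 293T SBE-bla cells had 5 hr compound exposure at 37 C with TGF-beta1 (0.25 ng/mL stock).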

A short description of test [3]: qHTS assay to identify small molecule agonists of the TGF-beta/Smad signaling pathway - cell viability counter screen (AID 1346829). Further: top concentration of the series differs between compounds; on the % scale 0 is the no-effect control and ±100 the full control effect; nearly all actives have a fitted effect of over 45% in size. The essentials:
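In parallel with the Smad reporter read, viability of HEK 293T cells stably carrying SBE-bla is quantified by ATP luminescence following 5 hr compound treatment.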

The nature of test [4]: qHTS assay to identify small molecule agonists of the TGF-beta/Smad signaling pathway (AID 1346859; active means well fitted activation curve with a large enough effect in the signal ratio in the repeat runs, not every such curve was filed as active; the % refers to the signal ratio; further: series mostly up to about 77 µM; on the % scale 0 is the no-effect control and ±100 the full control effect). The essentials:
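Screening used HEK 293T SBE-bla cells at 4,000/well. Test agents: 5 hr, 37 C. Detection: FRET substrate, 2 hr RT, then excitation 405 nm with emissions at 460 and 530 nm.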

In test [5] the target is Thyrotropin-releasing hormone receptor (Homo sapiens) (UniProt P34981). Kind of test: qHTS assay to identify small molecule antagonists of the thyrotropin-releasing hormone receptor (TRHR) signaling pathway (AID 1346877; active means well fitted inhibition curve with a large enough effect in the repeat runs, not every such curve was filed as active; further: series mostly up to about 51 µM; on the % scale 0 is the no-effect control and ±100 the full control effect). Put shortly:
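Antagonist mode: after a 5 min room-temperature compound exposure, cells were stimulated with 1 nM (final) TRH. Dye-loaded TRHR-HEK293 cells were used, and calcium-dependent fluorescence was followed for 3 min, with 15-point titrations run in triplicate.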

Test [6] has the same target. Kind of test: qHTS assay to identify small molecule agonists of the thyrotropin-releasing hormone receptor (TRHR) signaling pathway (AID 1346891; calls by dose curve; further: series mostly up to about 58 µM; on the % scale 0 is the no-effect control and ±100 the full control effect). Put shortly: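 Readout was intracellular calcium fluorescence in TRHR-Hek293 cells. Cells were incubated 18 h, dye-loaded 2 h at 37 °C, and treated with compound in agonist mode.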
Test [7] is described as follows: Human pregnane X receptor (PXR) small molecule agonists, qHTS cell viability counter screen (AID 1346977). Further: nearly all actives have a fitted effect of over 50% in size. Further: potency means the concentration at half of the fitted maximal effect. Put shortly: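 In each well, the PXR reporter HepG2 line was checked for viability: CellTiter-Fluor reagent added 23hr post-dosing, fluorescence read after 1hr incubation at 37C.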
Test [8] is described as follows: Caspase-3/7 induction in HepG2 cells by small molecules, qHTS assay (AID 1346978). Further: on the % scale 0 is the no-effect control and ±100 the full control effect; nearly all actives have a fitted effect of over 15% in size. Put shortly: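 Caspase-3/7 induction was measured by Caspase-Glo 3/7 luminescence (30 min, room temperature) after a 17 hr compound exposure of wild-type HepG2 cells seeded at 2,000 per well and pre-incubated 5 hr.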
The nature of test [9]: Caspase-3/7 induction in CHO-K1 cells by small molecules, qHTS assay (AID 1346980). Further: on the % scale 0 is the no-effect control and ±100 the full control effect; nearly all actives have a fitted effect of over 15% in size. The essentials:
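Luminescent Caspase-Glo 3/7 read (30min, room temperature) quantified apoptosis induction. Cells were wild-type CHO-K1, treated with compound for 17hr at 37 C and 5% CO2.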

A short description of test [10]: Caspase-3/7 induction in HepG2 cells by small molecules, qHTS cell viability counter screen (AID 1346981). Further: series mostly up to about 92 µM; on the % scale 0 is the no-effect control and ±100 the full control effect; nearly all actives have a fitted effect of over 30% in size. Put shortly: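 CellTiter-Fluor fluorescence measured viability in the same wells used for Caspase-Glo 3/7. HepG2 (wild type) at 2,000 cells/well were pre-incubated 5 hr, dosed, and given reagent at 16 hr, with 1 hr further at 37C.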
Test [11] has as its target Nuclear receptor subfamily 1 group I member 2 (Homo sapiens) (UniProt O75469). Kind of test: Human pregnane X receptor (PXR) small molecule agonists, qHTS assay (AID 1346982). Further: nearly all actives have a fitted effect of over 35% in size. Further: potency means the concentration at half of the fitted maximal effect. On activation: on the % scale 0 is the no-effect control and ±100 the full control effect. Put shortly: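 Agonist mode: luminescence from ONE-Glo after 24 h compound exposure at 37C in HepG2 cells carrying hPXR-responsive CYP3A4 luciferase, plated in charcoal-stripped serum medium 5 h beforehand.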

In test [12] the target is Nuclear receptor subfamily 1 group I member 2 (Rattus norvegicus) (UniProt Q9R1A7). Description: Rat pregnane X receptor (rPXR) activation by small molecules, qHTS assay (AID 1346983). Further: on the % scale 0 is the no-effect control and ±100 the full control effect; nearly all actives have a fitted effect of over 20% in size. The note with it: rPXR luciferase reporter cells, One-Glo luminescence, 24 h; max activation: stronger effect = higher value. The essentials:
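Luminescent readout (One-Glo luciferase, 30 min room temperature) followed 24 hr compound treatment at 37 C of rPXR cells plated 2,000 per well and preincubated 5hr; qHTS format with compounds delivered in DMSO.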

Test [13] concerns the target Nuclear receptor subfamily 1 group I member 2 (Homo sapiens) (UniProt O75469). Kind of test: CYP3A4 induction through human pregnane X receptor (PXR) by small molecules, qHTS assay (AID 1346984). Further: potency means the concentration at half of the fitted maximal effect; nearly all actives have a fitted effect of over 40% in size. Put shortly:
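Read-out is luminescence after One-Glo addition, following a 3 hr, 37C incubation with Luciferin-IPA CYP3A4 substrate (3uM final). Before that, compounds were on DPX-2 cells (HepG2 co-transfected with PXR element plus CYP3A4-promoter luciferase) for 24 hr at 37C.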

The target is the same in test [14]. Description: Human pregnane X receptor (PXR) activation by small molecules, qHTS assay (AID 1346985). Further: potency means the concentration at half of the fitted maximal effect; nearly all actives have a fitted effect of over 40% in size. Put shortly: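 DPX-2 cells (HepG2 co-transfected with a PXR response element and a CYP3A4-promoter luciferase construct) were seeded at 2,000 per well, rested 5 hr at 37C, then exposed to DMSO-dissolved compounds for 24 hr. Activation was read as luciferase luminescence.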

The target in test [15] is Progesterone receptor (Homo sapiens) (UniProt P06401). Kind of test: qHTS assay to identify small molecule agonists of the progesterone receptor (PR) signaling pathway (AID 1346784; calls by dose curve; further: on the % scale 0 is the no-effect control and ±100 the full control effect; nearly all actives have a fitted effect of over 30% in size). Put shortly:
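Reporter assay, GripTite PR-UAS-bla HEK 293T cells: 16 hr exposure to DMSO-dissolved compounds at 37C, 5% CO2, in steroid-depleted (2% charcoal-stripped FBS) medium; beta-lactamase measured by FRET fluorescence.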

Test [16] is described as follows: qHTS assay to identify small molecule antagonists of the progesterone receptor (PR) signaling pathway - cell viability counter screen (AID 1346798). Further: nearly all actives have a fitted effect of over 50% in size. Further: potency means the concentration at half of the fitted maximal effect. Put shortly: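 In the same plates used for the beta-lactamase readout, cell viability of compound- and R5020-treated PR-UAS-bla HEK293T cells (16 hr, 37C) was assessed by CellTiter-Glo luminescence.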
The target of test [17] is Progesterone receptor (Homo sapiens) (UniProt P06401). Kind of test: qHTS assay to identify small molecule antagonists of the progesterone receptor (PR) signaling pathway (AID 1346795; active means well fitted inhibition curve with a large enough effect in the signal ratio in the repeat runs, not every such curve was filed as active; the % refers to the signal ratio; further: potency means the concentration at half of the fitted maximal effect). The essentials:
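Stimulus R5020 at 1 nM final; cells HEK293T PR-UAS-bla; medium with 2% charcoal-stripped FBS; compound exposure 16 hr at 37C, 5% CO2; detection by FRET beta-lactamase substrate, 2 hr, room temperature.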

The nature of test [18]: Caspase-3/7 induction in CHO-K1 cells by small molecules, qHTS cell viability counter screen (AID 1346979). Further: nearly all actives have a fitted effect of over 35% in size. Further: potency means the concentration at half of the fitted maximal effect. The essentials: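 Following a 5hr settling period, CHO-K1 cells at 1,500 per well received DMSO-dissolved compounds. Cell viability was quantified 16hr later by CellTiter-Fluor fluorescence, measured after 1hr with reagent at 37C.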
The nature of test [19]: qHTS assay to identify small molecule agonists of the progesterone receptor (PR) signaling pathway - cell viability counter screen (AID 1346799; calls by dose curve; further: nearly all actives have a fitted effect of over 45% in size; further: potency means the concentration at half of the fitted maximal effect). Put shortly:
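Multiplexed viability read: CellTiter-Glo luminescence, 30 min RT, following LiveBLAzer FRET measurement on PR-UAS-bla HEK293T cells exposed to compounds 16 hr.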

Chain of Thyrotropin-releasing hormone receptor (Homo sapiens) (P34981 whole entry, looked up): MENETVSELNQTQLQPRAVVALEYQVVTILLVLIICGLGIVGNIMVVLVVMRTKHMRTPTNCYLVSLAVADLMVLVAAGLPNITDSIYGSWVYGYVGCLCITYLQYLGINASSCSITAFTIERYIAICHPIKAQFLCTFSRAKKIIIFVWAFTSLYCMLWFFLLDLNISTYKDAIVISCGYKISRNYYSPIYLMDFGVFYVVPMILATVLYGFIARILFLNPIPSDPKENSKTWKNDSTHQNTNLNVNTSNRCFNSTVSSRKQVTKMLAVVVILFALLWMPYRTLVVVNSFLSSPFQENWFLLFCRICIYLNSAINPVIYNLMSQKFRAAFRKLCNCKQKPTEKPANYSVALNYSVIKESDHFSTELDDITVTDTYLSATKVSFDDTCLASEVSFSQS
Chain of Progesterone receptor (Homo sapiens) (P06401 whole entry, looked up): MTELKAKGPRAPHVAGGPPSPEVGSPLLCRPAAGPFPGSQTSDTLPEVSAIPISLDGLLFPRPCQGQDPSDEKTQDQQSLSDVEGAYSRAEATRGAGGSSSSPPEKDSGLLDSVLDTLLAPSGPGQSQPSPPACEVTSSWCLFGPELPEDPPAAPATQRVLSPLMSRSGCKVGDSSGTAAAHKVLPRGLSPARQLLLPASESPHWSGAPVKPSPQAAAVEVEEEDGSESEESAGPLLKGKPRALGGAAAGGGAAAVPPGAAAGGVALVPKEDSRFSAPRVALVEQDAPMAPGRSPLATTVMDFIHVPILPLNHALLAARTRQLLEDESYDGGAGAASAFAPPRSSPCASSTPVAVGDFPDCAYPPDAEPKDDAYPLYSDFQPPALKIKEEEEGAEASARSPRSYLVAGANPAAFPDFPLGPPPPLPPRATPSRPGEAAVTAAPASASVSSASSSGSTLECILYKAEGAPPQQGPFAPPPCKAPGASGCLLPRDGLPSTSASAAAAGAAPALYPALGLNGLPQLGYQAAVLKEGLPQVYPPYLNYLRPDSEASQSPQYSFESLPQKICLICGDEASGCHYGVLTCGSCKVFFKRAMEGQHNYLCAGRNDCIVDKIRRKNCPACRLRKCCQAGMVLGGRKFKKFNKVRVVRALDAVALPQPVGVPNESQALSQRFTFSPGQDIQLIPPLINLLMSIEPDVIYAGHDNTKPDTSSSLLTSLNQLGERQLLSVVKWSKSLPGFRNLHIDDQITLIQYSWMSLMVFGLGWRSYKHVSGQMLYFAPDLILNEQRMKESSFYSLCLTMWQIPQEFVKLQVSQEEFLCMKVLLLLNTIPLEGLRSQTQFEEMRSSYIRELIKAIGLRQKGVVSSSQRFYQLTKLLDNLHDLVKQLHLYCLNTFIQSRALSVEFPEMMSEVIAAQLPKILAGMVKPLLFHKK
Chain of Nuclear receptor subfamily 1 group I member 2 (Homo sapiens) (O75469 whole entry, looked up): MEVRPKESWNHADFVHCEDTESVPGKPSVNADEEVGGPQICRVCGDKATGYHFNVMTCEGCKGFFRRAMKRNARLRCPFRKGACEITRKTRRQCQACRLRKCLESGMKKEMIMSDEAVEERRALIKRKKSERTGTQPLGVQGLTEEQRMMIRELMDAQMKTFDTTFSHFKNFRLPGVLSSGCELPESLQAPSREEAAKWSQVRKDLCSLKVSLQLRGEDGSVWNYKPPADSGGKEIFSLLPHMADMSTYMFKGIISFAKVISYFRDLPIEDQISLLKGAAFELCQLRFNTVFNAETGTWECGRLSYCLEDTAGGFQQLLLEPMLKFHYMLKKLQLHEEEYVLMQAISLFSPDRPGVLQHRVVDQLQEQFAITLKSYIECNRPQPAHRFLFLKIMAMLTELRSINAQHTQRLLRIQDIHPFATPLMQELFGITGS
Chain of Nuclear receptor subfamily 1 group I member 2 (Rattus norvegicus) (Q9R1A7 whole entry, looked up): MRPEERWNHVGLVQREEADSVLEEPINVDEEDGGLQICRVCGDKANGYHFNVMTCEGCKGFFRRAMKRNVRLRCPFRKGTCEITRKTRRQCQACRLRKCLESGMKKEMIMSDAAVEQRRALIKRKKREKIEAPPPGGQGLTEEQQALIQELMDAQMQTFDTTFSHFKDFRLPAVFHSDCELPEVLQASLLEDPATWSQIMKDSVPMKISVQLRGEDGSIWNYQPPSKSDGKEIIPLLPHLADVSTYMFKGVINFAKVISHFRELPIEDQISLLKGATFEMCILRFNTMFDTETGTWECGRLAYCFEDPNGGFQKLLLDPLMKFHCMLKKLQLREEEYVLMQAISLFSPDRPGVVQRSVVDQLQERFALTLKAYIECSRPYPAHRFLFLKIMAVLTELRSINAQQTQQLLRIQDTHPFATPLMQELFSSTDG

`CCC(COC(=O)c1cc(OC)c(OC)c(OC)c1)(c1ccccc1)N(C)C` (centres undefined): the Potency entry in test [1], in [2], in [3], in test [5], in test [6] and in [7] was “inactive” in each case. Also, the Potency entry in test [8], in test [9] and in [10] was “inactive” each time. For the same compound, the call in test [4] was inactive. Further, the Potency in test [11] was 29.8 µM (active); in test [13] it was 15.8 µM (active); in test [14], 25.1 µM (active). Also, in test [12], the max activation was -1.12%.
On to `CC(=O)c1cc2c(cc1C)C(C)(C)C(C)CC2(C)C` (centres undefined), for which the Potency entry in test [1], in [15], in [16], in test [2], in [5] and in test [7] was “inactive” each time. In addition, the Potency entry in [10] is “inactive”. Further, the compound was classed as inactive in test [4].
Consider `Cc1ccc(-c2c(Cl)nc(C#N)n2S(=O)(=O)N(C)C)cc1`, for which the Potency result in test [1], in test [2], in [8] and in [9] was “inactive” each time. The results for the Potency in test [16], in test [7] and in test [11] were 8.63 µM (active), 43.2 µM (active) and 9.68 µM (active), respectively. In addition, in test [4], the compound was classed as inactive.
With `CCOP(=S)(Oc1ccc([N+](=O)[O-])cc1)c1ccccc1` (centres undefined), the Potency entry in test [1], in test [15], in test [2], in test [5], in [6] and in test [7] was “inactive” throughout. The Potency result in [8], in test [18], in test [9] and in [10] was “inactive” in each case. Further, the Potency in test [17] is 2.17 µM (active). In [4], the compound was called inactive.
Regarding `CN1C(=O)C(O)N=C(c2ccccc2)c2cc(Cl)ccc21` (centres undefined), the Potency result in test [1], in test [17], in test [16], in [2], in [3] and in test [7] was “inactive” each time. For the same compound, the Potency entry in [8], in [18], in test [9] and in test [10] was “inactive” in each case. Moreover, the result in [4] was inactive. For the same compound, in test [11], the Potency was 28.3 µM (active). Further, the max activation in [12] was -0.547%.
For `CCCCC(O)(Cn1cncn1)c1ccc(Cl)cc1Cl` (centres undefined), the Potency entry in test [1], in test [2], in [3], in test [6] and in test [9] was “inactive” each time. Moreover, the Potency in [17] is 17.2 µM (active); in test [11], 24.3 µM (active). The result in [4] was inactive.
`CC(c1ccc(O)cc1)(c1ccc(O)cc1)c1ccc(O)cc1`: the Potency entry in test [1], in test [2], in test [3], in test [8] and in test [9] was “inactive” throughout. For the same compound, the Potency was 19.3 µM (active) in [17], 68.6 µM (active) in test [18] and 68.6 µM (active) in test [11]. Further, the compound was classed as inactive in test [4].
`II`: the Potency result in test [1], in [15], in test [2], in test [3], in test [7] and in [8] was “inactive” throughout. The Potency entry in test [9], in test [10] and in test [11] was “inactive” in each case. Further, the Potency is 10.9 µM (active) in test [19] and 54.5 µM (active) in test [18]. In addition, in test [4], the call was inactive.
With `COc1ccc(-c2ccccc2)cc1NNC(=O)OC(C)C`, the Potency result in test [2], in test [3], in test [5], in [6], in [8] and in test [9] was “inactive” each time. For the same compound, in test [4], the compound was classed as inactive.
For `O=C=Nc1ccc(Cl)cc1`, the Potency result in test [1], in test [2], in test [5], in [6], in test [7] and in test [8] was “inactive” throughout. Also, the Potency result in test [18], in test [9] and in test [10] was “inactive” throughout. Besides, in test [4], the compound was called inactive. In [11], the Potency is 1.54 µM (active).
`C=CC[C@]1(O)CC[C@H]2[C@@H]3CCC4=CC(=O)CCC4=C3C=C[C@@]21C`: the Potency result in [2], in [3], in test [6], in test [7], in [8] and in test [9] was “inactive” in each case. For the same compound, the Potency result in test [10] and in [11] was “inactive” throughout. Moreover, the Potency in test [18] was 7.5 µM (active).
`O=Cc1ccc(Cl)cc1Cl`: the Potency result in [1], in [15], in test [19], in test [2], in test [3] and in test [6] was “inactive” throughout. For the same compound, the Potency result in test [7], in test [8], in test [18], in [9], in test [10] and in [11] was “inactive” each time. In test [4], the outcome was inactive.
